Spn DPM-DC inh = blocks S. pneumoniae diphosphomevalonate decarboxylase | purified DPM-DC, PK/LDH coupled NADH fluorescence | calls only at 10 µM | actives 0.49% (n = 65,000);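 active means the 320 compounds with the highest percent inhibition in the single-dose primary screen, excluding strongly autofluorescent ones, cut at about 32% in these data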;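 further: kinetic rate of NADH fluorescence loss reporting ADP formed by the decarboxylase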
Fluor 339 460 = intrinsic fluorescence of library compounds, ex339/em460 – biochemical, MLSMR library, data from DPM-DC assay, artefact control, profiling panel. compound autofluorescence, ex339/em460 nm, NADH buffer; stronger effect = higher value; 1 = no-compound wells, NADH background. fluorescence fold increase at 10 µM. actives 5.5% (n = 65,000);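 active means at 10 µM, mean starting fluorescence two-fold or more over control wells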;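 further: signal is the first read of a kinetic run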
NADH enzymes = blocks coupling enzymes of NAD/NADH assays. coupled PK/LDH NADH assays, four targets. IC50, µM (series often up to 10 µM), inactives show top-dose inhibition. actives 0.02% (n = 65,000);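 active means single-dose screening hits from any of four coupled enzyme assays that gave an IC50 when retested across doses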;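 further: the DPM-DC format reads NADH fluorescence rather than 340 nm absorbance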
A340 absorber = absorbance at 340 nm. compound absorbance at 340 nm, fold over control. fold change at 10 µM. 65,000 tested, under 10 active;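 active means at 10 µM dose, initial 340 nm absorbance at least 2 fold that of control wells; inactive means change under 2 fold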;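 further: initial absorbance extrapolated from kinetic A340 decline of NADH oxidation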
PMK inhibit = inhibitors of Streptococcus pneumoniae phosphomevalonate kinase; actives 0.49% (n = 65,000); purified PMK, PK/LDH-coupled NADH absorbance 340 nm; AID 539; inhibition, % at 10 µM;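 active means top-ranked compounds by inhibition in the single 10 µM screen, taking a fixed number of the strongest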;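 further: 0% = full reaction with DMSO carrier and 100% = background rate without enzyme reaction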
MK inhibit = S. pneumoniae mevalonate kinase inhibition. purified MK, PK/LDH-coupled NADH absorbance 340 nm. inhibition, % at 10 µM. actives 0.48% (n = 65,000). AID 555;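 active means ranked among the strongest by inhibition in the single 10 µM screen, a fixed top-ranked set picked for dose follow-up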
* = called active by the depositor. Shown are actives, neighbours in structure and some others; about 6.3% of the full set was active somewhere.

Results for COC(=O)CSc1nc2cc(OC)ccc2cc1C#N ?
Spn DPM-DC inh: inactive; Fluor 339 460: 2.3*; NADH enzymes: 7%; A340 absorber: 1.1; PMK inhibit: 2; MK inhibit: 4

How did O=S(=O)(c1ccc2nc(-c3ccco3)c(-c3ccco3)nc2c1)N1CCOCC1 do in these assays?
Spn DPM-DC inh: inactive; Fluor 339 460: 2.2*; NADH enzymes: 10%; A340 absorber: 1; PMK inhibit: 11; MK inhibit: 13

What do the screens show for `CC(=O)c1cc2c(cc1NC(=O)CCCC(=O)O)OCO2`?
Spn DPM-DC inh: inactive; Fluor 339 460: 1.5; NADH enzymes: 4%; A340 absorber: 1; PMK inhibit: 6; MK inhibit: 5

How did Cc1cc(C)c2c(c1)-c1cc(C)nn1C(c1ccc3c(c1)OCO3)N2 (stereo not given) do in these assays?
Spn DPM-DC inh: inactive; Fluor 339 460: 2.7*; NADH enzymes: 6%; A340 absorber: 0.99; PMK inhibit: 5; MK inhibit: 4

How did CCOc1nc(-c2ccc(OC)cc2)ccc1-c1noc(-c2cccnc2)n1 do in these assays?
Spn DPM-DC inh: inactive; Fluor 339 460: 1.9; NADH enzymes: 10%; A340 absorber: 1; PMK inhibit: 9; MK inhibit: 10

What do the screens show for `COc1ccc(S(=O)(=O)Nc2nnc(C)s2)cc1`?
Spn DPM-DC inh: inactive; Fluor 339 460: 1.1; NADH enzymes: 10%; A340 absorber: 1; PMK inhibit: 30*; MK inhibit: 1

Results for CCN1CCN(CCCNC(=O)C2c3ccccc3C(=O)N(C)C2c2ccc(OC)cc2)CC1 (stereo not given) ?
Spn DPM-DC inh: inactive; Fluor 339 460: 1; NADH enzymes: 2%; A340 absorber: 1; PMK inhibit: 0; MK inhibit: 3

Results for Cc1ccc(-c2cc(C(=O)N3CCN(c4ncccn4)CC3)c3ccccc3n2)cc1 ?
Spn DPM-DC inh: inactive; Fluor 339 460: 1.3; NADH enzymes: 6%; A340 absorber: 1.1; PMK inhibit: 17; MK inhibit: 0

Results for CCCCNC(=O)c1ccc(NC(=O)C2CCCO2)cc1 (stereo not given) ?
Spn DPM-DC inh: inactive; Fluor 339 460: 1.1; NADH enzymes: 4%; A340 absorber: 1.1; PMK inhibit: 0; MK inhibit: 12

How did COc1ccc2[nH]c(C)c(CN3CCCC(C)C3)c(=O)c2c1 (stereo not given) do in these assays?
Spn DPM-DC inh: inactive; Fluor 339 460: 2.1*; NADH enzymes: 5%; A340 absorber: 0.98; PMK inhibit: 2; MK inhibit: 4

What do the screens show for `CCOC(=O)c1c(C)nc2ccccn12`?
Spn DPM-DC inh: inactive; Fluor 339 460: 1.1; NADH enzymes: 6%; A340 absorber: 1; PMK inhibit: 11; MK inhibit: 6

Results for O=C(COC(=O)c1ccco1)NC1CCCCC1 ?
Spn DPM-DC inh: inactive; Fluor 339 460: 1; NADH enzymes: 8%; A340 absorber: 1; PMK inhibit: 25*; MK inhibit: 0

How did Cc1nc(NC2=NCN(Cc3ccc4c(c3)OCO4)CN2)nc2ccccc12 do in these assays?
Spn DPM-DC inh: inactive; Fluor 339 460: 1.1; NADH enzymes: 5%; A340 absorber: 1; PMK inhibit: 5; MK inhibit: 9

What do the screens show for `COc1cc2nc(N3CCN(C(=O)C4COc5ccccc5O4)CC3)nc(N)c2cc1OC` (stereo not given)?
Fluor 339 460: 2.5*; NADH enzymes: 2%; A340 absorber: 1; PMK inhibit: 4; MK inhibit: 6

What do the screens show for `Cc1oc2c(C)c3oc(=O)c4c(c3cc2c1C)CCCC4`?
Spn DPM-DC inh: inactive; Fluor 339 460: 1.5; NADH enzymes: 5%; A340 absorber: 1.1; PMK inhibit: 2; MK inhibit: 5

What do the screens show for `CCOC(=O)c1c(C)nc2ncccn12`?
Fluor 339 460: 2.1*; NADH enzymes: 6%; A340 absorber: 1; PMK inhibit: 4; MK inhibit: 8

How did c1ccc2c(c1)nc(Nc1ccc3c(c1)OCO3)c1nnnn12 do in these assays?
Spn DPM-DC inh: inactive; Fluor 339 460: 1.2; NADH enzymes: 3%; A340 absorber: 1; PMK inhibit: 8; MK inhibit: 0

How did CCn1nc(C(=O)OCC(=O)c2cc(C)n(Cc3cccs3)c2C)c2ccccc2c1=O do in these assays?
Spn DPM-DC inh: inactive; Fluor 339 460: 1; NADH enzymes: 2%; A340 absorber: 0.97; PMK inhibit: 8; MK inhibit: 4

What do the screens show for `CCOC(=O)c1cnc2c(-c3ccccc3)c(C)nn2c1N`?
Spn DPM-DC inh: inactive; Fluor 339 460: 1.8; NADH enzymes: 15%; A340 absorber: 1.1; PMK inhibit: 18; MK inhibit: 4

Results for CCn1c(=N)c(C(=O)NCc2cccnc2)cc2c(=O)n3cccc(C)c3nc21 ?
Fluor 339 460: 3.7*; NADH enzymes: 13%; A340 absorber: 0.99; PMK inhibit: 15; MK inhibit: 10

What do the screens show for `CCOC(=O)c1cnc2c(-c3ccccc3)cnn2c1N`?
Spn DPM-DC inh: inactive; Fluor 339 460: 2.1*; NADH enzymes: 3%; A340 absorber: 1.1; PMK inhibit: 0; MK inhibit: 10

Results for CC(C)C(C(=O)NCC1CCCO1)N(Cc1ccco1)C(=O)CNS(=O)(=O)c1ccc(F)cc1 (stereo not given) ?
Spn DPM-DC inh: inactive; Fluor 339 460: 1; NADH enzymes: 11%; A340 absorber: 1; PMK inhibit: 27*; MK inhibit: 6

How did CCOC(=O)c1nnn(CC(=O)Nc2cc(F)ccc2F)c1C(=O)OCC do in these assays?
Spn DPM-DC inh: inactive; Fluor 339 460: 1.1; NADH enzymes: 6%; A340 absorber: 1; PMK inhibit: 14; MK inhibit: 4

What do the screens show for `COc1cccc2sc(Nc3nnc(-c4ccccc4Cl)o3)nc12`?
Spn DPM-DC inh: inactive; Fluor 339 460: 1.6; NADH enzymes: 9%; A340 absorber: 1.1; PMK inhibit: 5; MK inhibit: 0

What do the screens show for `Nc1ccc[n+](Cc2ccccn2)c1`?
Spn DPM-DC inh: inactive; Fluor 339 460: 2.1*; NADH enzymes: 8%; A340 absorber: 1.1; PMK inhibit: 20; MK inhibit: 4

How did CCOc1ccc2nc(NCCCNS(=O)(=O)c3ccccc3)c(C#N)cc2c1 do in these assays?
Spn DPM-DC inh: inactive; Fluor 339 460: 2.3*; NADH enzymes: 10%; A340 absorber: 1.1; PMK inhibit: 10; MK inhibit: 4

Results for N=c1c(S(=O)(=O)c2ccc(Cl)cc2)cc2c(=O)n3ccccc3nc2n1CCN1CCOCC1 ?
Fluor 339 460: 5*; NADH enzymes: 0%; A340 absorber: 1; PMK inhibit: 0
